# Sampled rows, rich in hits. Any-hit rate of the full collection: about 2.5%.
# MEKK2 WT-MEK5: raises or lowers MEK5 binding to wildtype human MEKK2 PB1 domain; Q9Y2U5; bead flow cytometry, Alexa488-MEK5 binding to MEKK2 WT; actives lie on both sides; binding response (% of control), % at 10 µM; hit rate 1.1% among 290,000; AID 1531; in the data active = binding response below about 67% or above about 130%
# MEKK3 PB1 HTS: raises or lowers MEK5 binding to the human MEKK3 PB1 domain; hit rate 1.4% among 290,000; Q99759; AID 1529; bead-based flow cytometry, Alexa488-MEK5 binding to MEKK3; actives lie on both sides; 0 = blocked by unlabeled MEK5, 100 = vehicle; binding response (% of control), % at 10 µM;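 active = binding response more than 3 SD above or below the average of its plate-row segment, actives on both sides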;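 also: Alexa488 bead fluorescence after subtracting the streptavidin-only scavenger bead signal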
# MEKK2mut PB1 HTS: signal of MEK5 binding to mutant human MEKK2 PB1 domain; bead flow cytometry, Alexa488-MEK5 binding to MEKK2 mutant; percent response, % at 10 µM; hit rate 0.35% among 290,000; AID 1530; in the data active = percent response above about 24%, passing the limit was not always enough
# GRK2 aptamer HTS: human GRK2 inhibition via aptamer displacement | P25098 | bead flow cytometry, FAM-aptamer displacement from GRK2 | inhibition of aptamer binding, % at 10 µM | hit rate 0.59% among 330,000 | AID 488847;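 active = inhibition of aptamer binding above 40%, roughly 3 SD of noise, on plates passing a quality check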;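 also: median bead fluorescence of bound FAM aptamer so fluorescent compounds give negative values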
# Target sequence (P25098 whole entry, looked up): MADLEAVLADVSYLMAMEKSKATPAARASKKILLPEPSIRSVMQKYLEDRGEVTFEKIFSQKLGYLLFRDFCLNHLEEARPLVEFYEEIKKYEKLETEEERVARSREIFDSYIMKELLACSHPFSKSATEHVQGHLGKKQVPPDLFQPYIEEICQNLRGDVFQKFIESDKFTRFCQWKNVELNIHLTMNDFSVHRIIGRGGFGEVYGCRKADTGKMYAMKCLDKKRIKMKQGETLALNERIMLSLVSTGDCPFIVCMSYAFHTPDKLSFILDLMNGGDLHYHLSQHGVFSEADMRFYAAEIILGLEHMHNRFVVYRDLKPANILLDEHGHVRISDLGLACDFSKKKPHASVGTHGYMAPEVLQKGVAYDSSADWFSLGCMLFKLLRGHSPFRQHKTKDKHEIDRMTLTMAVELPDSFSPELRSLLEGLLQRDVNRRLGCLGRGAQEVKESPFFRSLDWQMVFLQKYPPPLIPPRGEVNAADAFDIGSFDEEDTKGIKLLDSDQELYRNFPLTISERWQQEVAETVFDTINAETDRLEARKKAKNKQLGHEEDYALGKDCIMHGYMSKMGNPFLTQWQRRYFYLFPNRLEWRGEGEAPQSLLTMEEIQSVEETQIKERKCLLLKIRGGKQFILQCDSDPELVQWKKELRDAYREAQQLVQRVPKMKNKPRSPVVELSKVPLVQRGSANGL
# MEKK2wt confirm: raises or lowers MEK5 binding to wildtype human MEKK2, retest; hit rate 2.4% among 5,900; shares compounds with MEKK3 PB1 HTS; binding response (% of control), % at 10 µM; bead flow cytometry, Alexa488-MEK5 binding to MEKK2 WT; actives lie on both sides; in the data active = binding response below about 16% or above about 210%; inactive = in between
# MEKK2mut-MEK5: signal of MEK5 binding to mutant human MEKK2, retest | shares compounds with MEKK3 PB1 HTS | hit rate 2% among 5,900 | percent response, % at 10 µM | bead flow cytometry, Alexa488-MEK5 binding to MEKK2 mutant; in the data active = percent response mostly above about 71%, no sharp cut-off; inactive = mostly below about 38%;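 also: higher means compound restores mutant binding toward wildtype level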
# MEKK3-MEK5 inh: MEKK3-MEK5 PB1 inhibition, single concentration confirmation; shares compounds with MEKK3 PB1 HTS; binding response (% of control), % at 10 µM; bead flow cytometry, Alexa488-MEK5 binding to MEKK3; active compounds read low; hit rate 1.8% among 5,900;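 active = binding response below 72% of control, or above a set upper limit, though filed actives all read lower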;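 also: 100% = DMSO only wells and 0% = binding blocked by excess unlabeled MEK5; lower values mean stronger disruption of MEK5 binding to MEKK3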
# An asterisk follows results filed as active; x = not tested or not shown; ! = not active in a repeat; [ ] = dose if it differs, or a comment.
SMILES,MEKK2 WT-MEK5,MEKK3 PB1 HTS,MEKK2mut PB1 HTS,GRK2 aptamer HTS,MEKK2wt confirm,MEKK2mut-MEK5,MEKK3-MEK5 inh
Cc1cccc(C)c1NC(=O)NN1C(C)CCCC1C (stereo not drawn),95.0,97.0,-6.0,2.0,x,x,x
C[C@H]1CN=C2N(CCNC(=O)CCC3CCCCC3)[C@H](Cc3ccc(O)cc3)CN21,109.0,96.0,12.0,0.0,x,x,x
COc1ccccc1OCCNS(=O)(=O)c1ccc2oc3ccccc3c2c1,109.0,138.0*,3.0,0.0,104.0,1.0,102.0
Cc1ccc2[nH]c3c(c2c1)CN(C)CC3,101.0,88.0,16.0,2.0,x,x,x
COC(=O)c1ccccc1OCCOc1ccccc1C(=O)OC,103.0,101.0,1.0,0.0,x,x,x
Cc1cc(Nc2cccc(C(F)(F)F)c2)n2nc(C)nc2n1,0.0*[inhibitor],1.0*[inhibitor],-65.0,2.0,106.0,9.0,108.0
NC1=NC[C@H](Cc2ccc(O)cc2)N1CC1CCCCC1,108.0,98.0,6.0,0.0,x,x,x
CCOc1ccc(-c2cnc(NCc3cccc4ccccc34)n2CCOC)cc1,192.0*,117.0,20.0,0.0,132.0,4.0,99.0
CN(C)c1nc(NCc2ccccc2)nc(N/N=C/c2ccc(Br)cc2)n1,104.0,103.0,0.0,0.0,x,x,x
COc1ccc(C2c3ccc4ccccc4c3Oc3ncn(CCCO)c(=N)c32)cc1 (stereo not drawn),110.0,88.0,-2.0,0.0,x,x,x
COc1ccc(NC(=O)COC(=O)CCCOc2ccc(Cl)cc2Cl)cc1Cl,104.0,107.0,-1.0,3.0,x,x,x
CCOC(=O)c1c(C)n(C)c2ccc(OC(=O)c3ccc([N+](=O)[O-])cc3)cc12,103.0,138.0*,-1.0,3.0,102.0,3.0,103.0
CCc1ccc(-c2nc(CN3CCC(C(=O)N4CCN(c5ccccc5)CC4)CC3)c(C)o2)cc1,152.0*,108.0,7.0,0.0,116.0,8.0,105.0
COc1ccc(/C=N/Nc2cc(C)nc3c(C)cccc23)cc1,279.0*,116.0,71.0*,0.0,197.0,45.0,104.0
COc1cc(O)c(C(CC(=O)N2CCN(c3ccccc3)CC2)c2ccc3c(c2)OCO3)c(OC)c1 (stereo not drawn),153.0*,130.0*,0.0,4.0,100.0,-7.0,104.0
CC1(CCc2ccc3c(c2)OCO3)NCCc2c1[nH]c1ccccc21 (stereo not drawn),139.0,107.0,25.0*,1.0,131.0,14.0,105.0
CC1(CCc2ccc3c(c2)OCO3)NC(=O)c2ccccc2N1 (stereo not drawn),111.0,110.0,3.0,4.0,x,x,x
CSc1nsc(/C=C/Nc2ccc(C(=O)O)cc2)c1C#N,105.0,123.0,-1.0,3.0,x,x,x
COc1ccc(C(=O)N2CCN(C(C)=O)CC2)cc1S(=O)(=O)N1CCOCC1,77.0,72.0,-3.0,3.0,x,x,x
CCN(CC)C(=O)CN(c1cc(Cl)ccc1OC)S(=O)(=O)c1ccc(C)c([N+](=O)[O-])c1,93.0,91.0,-5.0,0.0,x,x,x
Cc1ccc(NC(=O)C2OCCc3ccccc32)cc1C (stereo not drawn),103.0,107.0,4.0,2.0,x,x,x
O=[N+]([O-])c1ccc(N2CCN(c3ccc(Cl)nn3)CC2)c(Cl)c1,104.0,102.0,-1.0,0.0,x,x,x
N#CC1(C#N)C(c2ccccc2)OC23CCCCCC2C1(C#N)C(=N)O3 (stereo not drawn),113.0,102.0,10.0,1.0,x,x,x
O=C(O)/C=C/C(=O)Nc1ccc(Oc2ccc(NC(=O)/C=C/C(=O)O)cc2)cc1,106.0,150.0*,1.0,8.0,87.0,-9.0,87.0
O=Cc1cnc(N2CCN(Cc3ccccc3)CC2)s1,70.0,68.0*[inhibitor],-45.0,4.0,117.0,12.0,101.0
SMILES,MEKK2 WT-MEK5,MEKK3 PB1 HTS,MEKK2mut PB1 HTS,GRK2 aptamer HTS,MEKK2wt confirm,MEKK2mut-MEK5,MEKK3-MEK5 inh
Cc1ccc(NC(=O)C(C)NS(=O)(=O)c2ccc(F)cc2)cc1C (stereo not drawn),103.0,100.0,5.0,2.0,x,x,x
CCOC(=O)c1[nH]cnc1C(=O)NC(C)C,86.0,81.0,4.0,2.0,x,x,x
CC(C)N1CCc2c(sc(NC(=O)c3nc4ccccc4s3)c2C(N)=O)C1,106.0,107.0,6.0,0.0,x,x,x
COc1ccc(C2c3ccc4ccccc4c3Oc3ncn(CCN(C)C)c(=N)c32)cc1 (stereo not drawn),157.0*,106.0,29.0*,0.0,124.0,15.0,105.0
CCN1CCN(Cc2ccc(NC(=O)c3cc(NC(=O)c4cc5cccc(OC)c5o4)cc(OC)c3)cc2C(F)(F)F)CC1,148.0*,124.0*,158.0*,2.0,251.0*,93.0*,111.0
Nc1ccc(-c2nc3ccccc3[nH]2)cc1,110.0,108.0,3.0,0.0,x,x,x
O=C(/C=C/c1cccc([N+](=O)[O-])c1)NCCSCc1ccccc1Cl,100.0,104.0,-2.0,0.0,x,x,x
CCN(CC)CCn1c(N)cc(=O)[nH]c1=O,100.0,96.0,-3.0,0.0,x,x,x
CN(C)CCN1CCc2ccccc21,144.0*,100.0,11.0,0.0,152.0,38.0,97.0
C(=N\NC1=Nc2cccc3cccc1c23)/c1cccnc1,11.0*,96.0,9.0,1.0,x,x,x
CCN1C(=O)/C(=C/C=C2\C=CN(CC)c3ccccc32)SC1=S,42.0*[inhibitor],75.0*[inhibitor],-6.0,0.0,90.0,-5.0,102.0
CCCn1c(SCC(=O)NC2CCCc3ccccc32)n[nH]c1=O (stereo not drawn),104.0,95.0,1.0,0.0,x,x,x
CCN(CC)c1ccc(C=Nc2ccccc2)c(O)c1,103.0,109.0,7.0,4.0,x,x,x
O=C(NCc1ccccc1)C1CCC(CNc2c(N3CCCCC3)c(=O)c2=O)CC1 (stereo not drawn),77.0,70.0*[inhibitor],-7.0,0.0,102.0,2.0,103.0
O=C(Nc1ccccc1)/C(=C/c1cccnc1)NC(=O)c1ccco1,106.0,129.0*,0.0,8.0,102.0,2.0,102.0
CCCN(CC(=O)Nc1ccc(C(N)=O)cc1)CC(=O)Nc1cc(Cl)ccc1Cl,94.0,94.0,-3.0,1.0,x,x,x
CC(=O)Nc1ccc(OCC(O)CN2C(C)CCCC2C)cc1 (stereo not drawn),101.0,101.0,-2.0,5.0,x,x,x
COc1ccccc1NS(=O)(=O)c1cc(NC(=O)c2cnccn2)ccc1N1CCOCC1,72.0,58.0*[inhibitor],-24.0,2.0,105.0,6.0,102.0
COCCCn1c(C)cc(C(=O)COC(=O)CCc2nc3ccccc3c(=O)[nH]2)c1C,65.0,69.0,-20.0,0.0,x,x,x
O=C(NCc1cn(-c2ccccc2)nc1-c1ccccc1)c1ccc([N+](=O)[O-])cc1,122.0,131.0*,2.0,1.0,99.0,-2.0,95.0
COc1ccc(NC(=O)CCS(=O)(=O)c2cccc3nonc23)cc1,92.0,87.0,-4.0,1.0,x,x,x
